Data from PubChem BioAssay AID1159580 (chemical genetic matrix, 2015).
The whole screen tested about 5,500 compounds, of which about 2,000 (36%) were called active. Inconclusive results (about 18%) are left out. The list shows a part of the results. Unmarked numbers belong to inactive results. Rule as the data show it: active = normalized growth mostly below about 0.91 (no sharp cut-off); inconclusive = no clear call, values can overlap the other calls; inactive = mostly above about 0.92.

Experiment: chemical genetic growth profiling, strain panel (AID 1159580);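 also: tested at 20 µM; growth read once vehicle control cultures reached saturation at 30 °C; 1 = growth at the plate median or of vehicle wells; lower values mean less growth of the strain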
Details: growth OD
[1] = S. cerevisiae deletion strains, locus YAL013W, strain DEP1, stronger effect = lower value
[2] = S. cerevisiae deletion strains, locus YBR229C, strain ROT2, stronger effect = lower value
[3] = S. cerevisiae deletion strains, locus YCL061C, strain MRC1, stronger effect = lower value
[4] = S. cerevisiae deletion strains, locus YDL101C, strain DUN1, stronger effect = lower value
[5] = S. cerevisiae deletion strains, locus YDR150W, strain NUM1, stronger effect = lower value
[6] = S. cerevisiae deletion strains, locus YEL061C, strain CIN8, stronger effect = lower value
[7] = S. cerevisiae deletion strains, locus YGR078C, strain PAC10, stronger effect = lower value
[8] = S. cerevisiae deletion strains, locus YHR030C, strain SLT2, stronger effect = lower value
[9] = S. cerevisiae deletion strains, locus YHR087W, strain rtc3, stronger effect = lower value
[10] = S. cerevisiae deletion strains, locus YJR043C, strain POL32, stronger effect = lower value
[11] = S. cerevisiae deletion strains, locus YJR075W, strain HOC1, stronger effect = lower value
[12] = S. cerevisiae deletion strains, locus YLR039C, strain RIC1, stronger effect = lower value
[13] = S. cerevisiae deletion strains, locus YLR058C, strain SHM2 (second series), stronger effect = lower value
[14] = S. cerevisiae deletion strains, locus YLR085C, strain ARP6, stronger effect = lower value
[15] = S. cerevisiae deletion strains, locus YLR262C, strain YPT6, stronger effect = lower value
[16] = S. cerevisiae deletion strains, locus YML094W, strain GIM5, stronger effect = lower value
[17] = S. cerevisiae deletion strains, locus YMR219W, strain ESC1, stronger effect = lower value
[18] = S. cerevisiae deletion strains, locus YMR263W, strain SAP30, stronger effect = lower value
[19] = S. cerevisiae deletion strains, locus YNL153C, strain GIM3, stronger effect = lower value
[20] = S. cerevisiae deletion strains, locus YNL298W, strain CLA4 (second series), stronger effect = lower value
[21] = S. cerevisiae deletion strains, locus YNL322C, strain KRE1, stronger effect = lower value
[22] = S. cerevisiae deletion strains, locus YNR030W, strain Alg12, stronger effect = lower value
[23] = S. cerevisiae deletion strains, locus YOL006C, strain TOP1, stronger effect = lower value
[24] = S. cerevisiae deletion strains, locus YPL055C, strain LGE1, stronger effect = lower value
[25] = S. cerevisiae deletion strains, locus YPL241C, strain CIN2, stronger effect = lower value
[26] = S. cerevisiae deletion strains, locus YPR135W, strain CTF4, stronger effect = lower value
[27] = S. cerevisiae strains, strain wild type, stronger effect = lower value
[28] = S. cerevisiae deletion strains, locus YDL134C, strain PPH21, stronger effect = lower value

CSc1cccc(NC(=S)N=CN(C)C)c1
normalized growth [1]: 0.977 | normalized growth [2]: 1.01 | normalized growth [3]: 0.954 | normalized growth [4]: 0.944 | normalized growth [5]: 0.974 | normalized growth [6]: 0.997 | normalized growth [7]: 0.977 | normalized growth [8]: 0.882 | normalized growth [9]: 1.12 [resistant] (active) | normalized growth (S. cerevisiae deletion strains, locus YJL187C, strain SWE1, stronger effect = lower value): 0.988 | normalized growth [10]: 0.961 | normalized growth [11]: 1.05 | normalized growth [12]: 0.73 (active) | normalized growth [13]: 1.03 | normalized growth [14]: 0.618 (active) | normalized growth [15]: 0.932 | normalized growth [16]: 0.96 | normalized growth [17]: 1 | normalized growth [18]: 0.983 | normalized growth (S. cerevisiae deletion strains, locus YNL128W, strain TEP1, stronger effect = lower value): 0.962 | normalized growth [19]: 0.963 | normalized growth [20]: 0.798 (active) | normalized growth [21]: 1 | normalized growth [22]: 0.958 | normalized growth [23]: 0.393 (active) | normalized growth [24]: 1.02 | normalized growth [25]: 0.898 | normalized growth [26]: 0.787 | normalized growth [27]: 0.933

COc1ccccc1Oc1ccc(C(F)(F)F)cc1NC(=O)NC(=O)c1ccccc1F
normalized growth [1]: 0.997 | normalized growth [2]: 1 | normalized growth [3]: 0.972 | normalized growth [4]: 0.968 | normalized growth [28]: 0.984 | normalized growth [5]: 1.02 | normalized growth [6]: 0.979 | normalized growth [7]: 0.979 | normalized growth [8]: 1 | normalized growth [9]: 1.06 | normalized growth [10]: 0.984 | normalized growth [11]: 1.02 | normalized growth [12]: 0.964 | normalized growth [13]: 1 | normalized growth [14]: 1.02 | normalized growth [15]: 1.02 | normalized growth [16]: 1.02 | normalized growth [17]: 0.994 | normalized growth [18]: 1.01 | normalized growth [19]: 1 | normalized growth [20]: 0.958 | normalized growth [21]: 0.995 | normalized growth [22]: 1.03 | normalized growth [23]: 0.966 | normalized growth [24]: 1.04 | normalized growth [25]: 0.992 | normalized growth [26]: 0.957 | normalized growth [27]: 0.974

COc1ccc(CCNc2ccc(C(F)(F)F)cc2N)cc1OC
normalized growth [1]: 1 | normalized growth [2]: 0.998 | normalized growth [3]: 1 | normalized growth [4]: 0.974 | normalized growth [28]: 1.02 | normalized growth [5]: 0.911 | normalized growth [6]: 1.02 | normalized growth [7]: 0.985 | normalized growth [8]: 0.903 | normalized growth [9]: 1.04 | normalized growth [10]: 0.996 | normalized growth [11]: 1.02 | normalized growth [12]: 0.988 | normalized growth [13]: 1.01 | normalized growth [14]: 0.961 | normalized growth [15]: 0.946 | normalized growth [16]: 0.972 | normalized growth [17]: 0.994 | normalized growth [18]: 0.918 | normalized growth [19]: 0.988 | normalized growth [20]: 0.966 | normalized growth [21]: 1.01 | normalized growth [22]: 0.974 | normalized growth [23]: 1.01 | normalized growth [24]: 0.893 | normalized growth [25]: 0.93 | normalized growth [26]: 0.842 | normalized growth [27]: 1.01

Cc1cc(Oc2ccc(C(F)(F)F)cc2NS(C)(=O)=O)cc(C)c1Cl
normalized growth (S. cerevisiae deletion strains, locus YAR019C, strain CDC15, stronger effect = lower value): 0.992 | normalized growth (S. cerevisiae deletion strains, locus YBL105C, strain PKC1, stronger effect = lower value): 0.988 | normalized growth (S. cerevisiae deletion strains, locus YBR135W, strain CKS1, stronger effect = lower value): 0.995 | normalized growth (S. cerevisiae deletion strains, locus YBR136W, strain MEC1, stronger effect = lower value): 0.991 | normalized growth (S. cerevisiae deletion strains, locus YBR160W, strain CDC28, stronger effect = lower value): 0.988 | normalized growth (S. cerevisiae deletion strains, locus YDL017W, strain CDC7, stronger effect = lower value): 0.982 | normalized growth (S. cerevisiae deletion strains, locus YDL028C, strain MPS1, stronger effect = lower value): 0.998 | normalized growth [4]: 0.979 | normalized growth (S. cerevisiae deletion strains, locus YDL108W, strain KIN28, stronger effect = lower value): 0.995 | normalized growth (S. cerevisiae deletion strains, locus YDL132W, strain cdc53, stronger effect = lower value): 0.989 | normalized growth (S. cerevisiae deletion strains, locus YDL214C, strain PRR2, stronger effect = lower value): 0.961 | normalized growth (S. cerevisiae deletion strains, locus YDR052C, strain DBF4, stronger effect = lower value): 0.996 | normalized growth (S. cerevisiae deletion strains, locus YDR054C, strain cdc34, stronger effect = lower value): 0.995 | normalized growth (S. cerevisiae deletion strains, locus YDR226W, strain ADK1, stronger effect = lower value): 0.979 | normalized growth (S. cerevisiae deletion strains, locus YDR477W, strain SNF1, stronger effect = lower value): 0.978 | normalized growth (S. cerevisiae deletion strains, locus YER123W, strain YCK3, stronger effect = lower value): 0.95 | normalized growth (S. cerevisiae deletion strains, locus YER133W, strain GLC7, stronger effect = lower value): 0.974 | normalized growth (S. cerevisiae deletion strains, locus YFL009W, strain cdc4, stronger effect = lower value): 0.995 | normalized growth (S. cerevisiae deletion strains, locus YFL029C, strain CAK1, stronger effect = lower value): 0.981 | normalized growth (S. cerevisiae deletion strains, locus YFR003C, strain YPI1, stronger effect = lower value): 0.986 | normalized growth (S. cerevisiae deletion strains, locus YFR019W, strain FAB1, stronger effect = lower value): 0.984 | normalized growth (S. cerevisiae deletion strains, locus YFR028C, strain CDC14, stronger effect = lower value): 0.995 | normalized growth (S. cerevisiae deletion strains, locus YGR040W, strain KSS1, stronger effect = lower value): 0.985 | normalized growth (S. cerevisiae deletion strains, locus YGR052W, strain FMP48, stronger effect = lower value): 0.986 | normalized growth (S. cerevisiae deletion strains, locus YGR092W, strain DBF2, stronger effect = lower value): 0.889 | normalized growth [8]: 0.802 (active) | normalized growth (S. cerevisiae deletion strains, locus YHR079C, strain IRE1, stronger effect = lower value): 0.873 | normalized growth (S. cerevisiae deletion strains, locus YHR082C, strain KSP1, stronger effect = lower value): 1.03 | normalized growth (S. cerevisiae deletion strains, locus YHR205W, strain SCH9, stronger effect = lower value): 0.902 | normalized growth (S. cerevisiae deletion strains, locus YIL147C, strain SLN1, stronger effect = lower value): 0.993 | normalized growth (S. cerevisiae deletion strains, locus YJL095W, strain BCK1, stronger effect = lower value): 0.891 | normalized growth (S. cerevisiae deletion strains, locus YJL128C, strain PBS2, stronger effect = lower value): 0.947 | normalized growth (S. cerevisiae deletion strains, locus YJL157C, strain FAR1, stronger effect = lower value): 0.963 | normalized growth (S. cerevisiae deletion strains, locus YJR016C, strain ILV3, stronger effect = lower value): 0.986 | normalized growth (S. cerevisiae deletion strains, locus YJR066W, strain TOR1 (second series), stronger effect = lower value): 0.928 | normalized growth (S. cerevisiae deletion strains, locus YJR066W, strain TOR1, stronger effect = lower value): 1.01 | normalized growth (S. cerevisiae deletion strains, locus YKL048C, strain ELM1, stronger effect = lower value): 0.985 | normalized growth (S. cerevisiae deletion strains, locus YKL067W, strain YNK1, stronger effect = lower value): 0.957 | normalized growth (S. cerevisiae deletion strains, locus YKL101W, strain HSL1, stronger effect = lower value): 0.961 | normalized growth (S. cerevisiae deletion strains, locus YKL193C, strain SDS22, stronger effect = lower value): 0.989 | normalized growth (S. cerevisiae deletion strains, locus YKL203C, strain TOR2, stronger effect = lower value): 1.02 | normalized growth (S. cerevisiae deletion strains, locus YLR113W, strain HOG1, stronger effect = lower value): 0.75 (active) | normalized growth (S. cerevisiae deletion strains, locus YLR133W, strain CKI1, stronger effect = lower value): 0.96 | normalized growth (S. cerevisiae deletion strains, locus YLR403W, strain SFP1, stronger effect = lower value): 0.939 | normalized growth (S. cerevisiae deletion strains, locus YML070W, strain DAK1, stronger effect = lower value): 0.931 | normalized growth (S. cerevisiae deletion strains, locus YMR001C, strain CDC5, stronger effect = lower value): 0.989 | normalized growth (S. cerevisiae deletion strains, locus YMR205C, strain PFK2 (second series), stronger effect = lower value): 0.972 | normalized growth (S. cerevisiae deletion strains, locus YMR277W, strain FCP1, stronger effect = lower value): 0.991 | normalized growth (S. cerevisiae deletion strains, locus YNL006W, strain LST8, stronger effect = lower value): 0.983 | normalized growth (S. cerevisiae deletion strains, locus YNL020C, strain ARK1, stronger effect = lower value): 0.914 | normalized growth (S. cerevisiae deletion strains, locus YNL161W, strain CBK1, stronger effect = lower value): 0.985 | normalized growth (S. cerevisiae deletion strains, locus YNL183C, strain NPR1, stronger effect = lower value): 0.981 | normalized growth (S. cerevisiae deletion strains, locus YNL207W, strain RIO2, stronger effect = lower value): 0.987 | normalized growth (S. cerevisiae deletion strains, locus YNL222W, strain SSU72, stronger effect = lower value): 0.996 | normalized growth (S. cerevisiae deletion strains, locus YNL307C, strain MCK1 (second series), stronger effect = lower value): 0.939 | normalized growth (S. cerevisiae deletion strains, locus YOL078W, strain AVO1, stronger effect = lower value): 0.995 | normalized growth (S. cerevisiae deletion strains, locus YOL136C, strain PFK27, stronger effect = lower value): 0.939 | normalized growth (S. cerevisiae deletion strains, locus YOR061W, strain CKA2, stronger effect = lower value): 0.923 | normalized growth (S. cerevisiae deletion strains, locus YOR119C, strain RIO1, stronger effect = lower value): 1.04 | normalized growth (S. cerevisiae deletion strains, locus YOR231W, strain MKK1, stronger effect = lower value): 0.902 | normalized growth (S. cerevisiae deletion strains, locus YOR329C, strain SCD5, stronger effect = lower value): 0.984 | normalized growth (S. cerevisiae deletion strains, locus YPL031C, strain PHO85, stronger effect = lower value): 0.971 | normalized growth (S. cerevisiae deletion strains, locus YPL153C, strain RAD53, stronger effect = lower value): 0.981 | normalized growth (S. cerevisiae deletion strains, locus YPL204W, strain HRR25, stronger effect = lower value): 0.947 | normalized growth (S. cerevisiae deletion strains, locus YPL209C, strain IPL1, stronger effect = lower value): 0.987 | normalized growth (S. cerevisiae deletion strains, locus YPL256C, strain CLN2, stronger effect = lower value): 0.827 (active) | normalized growth (S. cerevisiae deletion strains, locus YPR025C, strain CCL1, stronger effect = lower value): 0.993 | normalized growth (S. cerevisiae deletion strains, locus YPR106W, strain ISR1, stronger effect = lower value): 0.985 | normalized growth (S. cerevisiae deletion strains, locus YPR111W, strain DBF20, stronger effect = lower value): 0.973 | normalized growth (S. cerevisiae deletion strains, strain NNK1, stronger effect = lower value): 0.984 | normalized growth (S. cerevisiae deletion strains, strain TSCII, stronger effect = lower value): 0.993
